Experimental data taken from PubChem BioAssay.
Unmarked numbers belong to inactive results. For some assays here: Results with a measured potency or affinity are listed apart. Calls of active or inactive are those of the source. Unless noted, the rule behind the calls is not given here.

Legend:
[1] = antimalarial activity against Dd2 strain (AID 2302;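 active = growth inhibition above 50% at the single 2 µM test dose, taken to imply half-maximal potency below 2 µM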;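 note: 0% = DMSO untreated growth and 100% = chloroquine plus artemisinin killed control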); details: P. falciparum Dd2 in RBCs, LDH growth readout, 72 h; at 2 µM; stronger effect = higher value
[2] = human hepatoma cell viability loss – ATP luminescence, cytotoxicity control for P. falciparum antimalarial project, primary screen (AID 2303;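 active = inhibition above 50%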;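 note: 0% = DMSO wells and 100% = digitonin-killed cells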); details: HepG2 viability, 24-48 h, at 10 µM, stronger effect = higher value
[3] = biological target: L-lactate dehydrogenase (Plasmodium falciparum (isolate CDC / Honduras)) (UniProt Q27743); assay: PfLDH activity inhibition – cell lysate, 3D7 strain, counter-screen for P. falciparum growth inhibition project (AID 2304);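 note: 0% = vehicle and 100% = reference inhibitor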; details: P. falciparum 3D7 crude extract, LDH APAD/NBT absorbance; at 2 µM; stronger effect = higher value
[4] = inhibition of 3D7 malaria parasite growth – strain 3D7 (AID 2306);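 note: 0% = DMSO wells and 100% = chloroquine plus artemisinin control wells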; details: P. falciparum 3D7 erythrocytic growth, LDH absorbance, 72 h; at 2 µM; stronger effect = higher value
[5] = biological target: Calcium-dependent protein kinase 1 (Plasmodium falciparum (isolate 3D7)) (UniProt P62344); assay: PfCDPK1 kinase inhibitors, biochemical, TCAMS library (AID 1159585; cut-off not given, nearly all actives have IC50 up to about 0.98 µM;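 note: inhibitors leave more ATP so luminescence rises with inhibition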); details: recombinant PfCDPK1, Kinase-Glo ATP depletion luminescence
[6] = biological target: Plasmodium falciparum protein kinase 6 (PK6, PF3D7_1337100) (UniProt Q8IDW1); assay: PfPK6 kinase inhibitors, biochemical, TCAMS library (AID 1159586); details: recombinant PfPK6, Kinase-Glo ATP depletion luminescence
[7] = biological target: Protein kinase 7 (PK7), Plasmodium falciparum 3D7 (PF3D7_0213400) (UniProt Q7YTF7); assay: inhibition of Plasmodium PK7 catalytic activity – biochemical, TCAMS antimalarial set, Kinase-Glo luminescence (AID 1159587); details: recombinant PfPK7, Kinase-Glo ATP depletion luminescence
[8] = biological target: Calcium-dependent protein kinase 4 (Plasmodium falciparum (isolate 3D7)) (UniProt Q8IBS5); assay: PfCDPK4 kinase inhibitors, biochemical, TCAMS library (AID 1159588; cut-off not given, nearly all actives have IC50 up to about 0.91 µM); details: recombinant PfCDPK4, Kinase-Glo ATP depletion luminescence
Calcium-dependent protein kinase 4 (Plasmodium falciparum (isolate 3D7)), sequence (Q8IBS5 whole entry, looked up): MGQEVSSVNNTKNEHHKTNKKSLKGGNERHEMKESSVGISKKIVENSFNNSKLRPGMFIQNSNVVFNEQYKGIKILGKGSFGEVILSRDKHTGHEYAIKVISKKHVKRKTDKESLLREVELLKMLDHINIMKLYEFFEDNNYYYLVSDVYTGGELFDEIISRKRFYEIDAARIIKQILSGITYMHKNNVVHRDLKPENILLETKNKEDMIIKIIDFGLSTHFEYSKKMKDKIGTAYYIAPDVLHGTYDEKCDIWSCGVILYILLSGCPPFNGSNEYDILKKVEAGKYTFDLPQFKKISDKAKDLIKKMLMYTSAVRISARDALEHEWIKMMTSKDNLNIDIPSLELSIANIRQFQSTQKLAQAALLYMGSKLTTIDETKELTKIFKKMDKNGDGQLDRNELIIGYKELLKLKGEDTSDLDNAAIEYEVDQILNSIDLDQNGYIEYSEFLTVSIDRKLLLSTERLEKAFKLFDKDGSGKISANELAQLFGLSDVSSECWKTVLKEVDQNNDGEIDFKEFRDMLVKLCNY

Protein kinase 7 (PK7), Plasmodium falciparum 3D7 (PF3D7_0213400), sequence (Q7YTF7 1-343): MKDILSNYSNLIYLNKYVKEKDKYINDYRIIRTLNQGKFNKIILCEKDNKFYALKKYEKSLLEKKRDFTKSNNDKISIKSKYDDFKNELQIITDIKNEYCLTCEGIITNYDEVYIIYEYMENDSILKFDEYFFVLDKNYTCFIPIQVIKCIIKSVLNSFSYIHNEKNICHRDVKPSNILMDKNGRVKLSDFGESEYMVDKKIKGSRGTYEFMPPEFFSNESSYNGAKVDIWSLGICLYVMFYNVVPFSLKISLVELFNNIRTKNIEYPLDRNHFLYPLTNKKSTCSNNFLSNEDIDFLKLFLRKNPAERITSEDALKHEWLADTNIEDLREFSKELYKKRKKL
Plasmodium falciparum protein kinase 6 (PK6, PF3D7_1337100), sequence (Q8IDW1 1-305): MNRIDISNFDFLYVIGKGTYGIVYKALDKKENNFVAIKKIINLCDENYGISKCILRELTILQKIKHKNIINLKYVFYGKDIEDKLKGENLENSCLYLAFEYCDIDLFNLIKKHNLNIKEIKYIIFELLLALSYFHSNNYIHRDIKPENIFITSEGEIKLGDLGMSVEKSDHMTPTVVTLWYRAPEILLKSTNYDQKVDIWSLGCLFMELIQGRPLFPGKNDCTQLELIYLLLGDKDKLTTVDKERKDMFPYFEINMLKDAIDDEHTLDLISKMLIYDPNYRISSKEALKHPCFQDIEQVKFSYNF
L-lactate dehydrogenase (Plasmodium falciparum (isolate CDC / Honduras)), sequence (Q27743 whole entry, looked up): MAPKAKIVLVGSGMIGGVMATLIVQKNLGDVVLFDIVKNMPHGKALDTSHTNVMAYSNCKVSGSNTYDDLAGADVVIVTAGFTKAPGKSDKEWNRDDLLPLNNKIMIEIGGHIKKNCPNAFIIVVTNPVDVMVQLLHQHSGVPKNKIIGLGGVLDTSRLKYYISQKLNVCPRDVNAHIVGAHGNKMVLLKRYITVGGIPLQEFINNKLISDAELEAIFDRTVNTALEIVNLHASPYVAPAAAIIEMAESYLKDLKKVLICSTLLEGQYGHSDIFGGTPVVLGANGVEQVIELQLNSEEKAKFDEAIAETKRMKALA
Calcium-dependent protein kinase 1 (Plasmodium falciparum (isolate 3D7)), sequence (P62344 whole entry, looked up): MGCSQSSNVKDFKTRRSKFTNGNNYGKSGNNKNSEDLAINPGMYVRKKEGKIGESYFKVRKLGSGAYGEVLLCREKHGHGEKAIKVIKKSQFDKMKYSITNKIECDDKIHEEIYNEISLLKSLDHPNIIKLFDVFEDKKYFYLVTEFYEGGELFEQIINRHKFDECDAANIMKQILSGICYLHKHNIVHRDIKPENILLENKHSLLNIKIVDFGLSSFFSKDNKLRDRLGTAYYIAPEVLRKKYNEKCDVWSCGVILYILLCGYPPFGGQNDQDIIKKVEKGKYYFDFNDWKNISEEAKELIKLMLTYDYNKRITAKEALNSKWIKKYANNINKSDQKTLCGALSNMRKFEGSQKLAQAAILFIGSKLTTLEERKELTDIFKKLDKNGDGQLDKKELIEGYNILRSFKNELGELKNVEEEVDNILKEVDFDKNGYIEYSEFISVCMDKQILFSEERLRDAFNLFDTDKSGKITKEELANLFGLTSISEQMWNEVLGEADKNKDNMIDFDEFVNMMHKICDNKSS

Compound	growth inhibition [1]	inhibition [2]	inhibition [3]	growth inhibition [4]	outcome [5]	outcome [6]	outcome [7]	outcome [8]
Cc1cc2c(cc1C(F)(F)F)N(C(=O)Nc1cc(C(=O)NCCN(C)C)cc(C(F)(F)F)c1)CC2	50% (active)	19%	-7%	100% (active)	inactive	inactive	inactive	inactive
CN(C)CCNC(=O)[C@H](Cc1ccccc1)NC(=O)c1ccc(O)c(-c2ccc(Cl)c(Cl)c2)c1	0%	-1%	-6%	98% (active)	inactive	inactive	inactive	inactive
CN(C)C(CNc1ncnc2cc(Cl)ccc12)Cc1ccccc1 (stereo not given)	88% (active)	13%	-4%	96% (active)	inactive	inactive	inactive	inactive
Cc1[nH]c(C)c(-c2ccc(-c3ccc(Cl)cc3)nc2)c(=O)c1Cl	96% (active)	8%	3%	95% (active)	inactive	inactive	inactive	inactive
CCOc1c(N2CCN(CCCCNC(=O)c3ccc(NC(=O)c4ccc(Cl)cc4)cc3)CC2)ccc2ccccc12	45%	18%	0%	100% (active)	inactive	inactive	inactive	inactive
O=C(Nc1ccc(Cl)c(Cl)c1)Nc1ccccc1N1CCNCC1	22%	17%	1%	101% (active)	inactive	inactive	inactive	inactive
COCc1nc(N)nc(N)c1-c1ccc(Cl)c(Cl)c1	1%	4%	-1%	84% (active)	inactive	inactive	inactive	inactive
CC(C)(C)c1ccc(-c2ccccc2CNC(=O)c2cccc(O)c2)cc1	88% (active)	3%	-2%	99% (active)	inactive	inactive	inactive	inactive
COc1cccc(CNC(=O)c2ccnc(-c3cccc(CN(C)C4CCN(C)CC4)c3)c2)c1	46%	19%	-1%	100% (active)	inactive	inactive	inactive	inactive
O=C(NCC1CC1)C1Cc2c([nH]c3ccc(Br)cc23)C2(CCN(CCc3ccccc3)CC2)N1 (stereo not given)	25%	14%	1%	88% (active)	inactive	inactive	inactive	inactive
CC(C)C(C(=O)Nc1ccc2c(c1)OCO2)c1ccc(Cl)cc1 (stereo not given)	89% (active)	25%	-7%	98% (active)	inactive	inactive	inactive	inactive
CC(Cc1ccc(CNC(=O)NCc2ccc(CC(C)NCCc3cccc(Cl)c3)cc2)cc1)NCCc1cccc(Cl)c1 (stereo not given)	44%	100% (active)	-4%	100% (active)	inactive	inactive	inactive	inactive
CCOc1cccc(C(=O)Nc2ccc(-c3nc4ccccc4[nH]3)cc2)c1	30%	40%	-1%	96% (active)	inactive	inactive	inactive	inactive
COc1cccc2c(NN=Cc3cccc(Cl)c3)ccnc12	77% (active)	19%	6%	101% (active)	inactive	inactive	inactive	inactive
FC(F)(F)c1cccc(CNC2CCN(CC3CCCCC3)CC2)c1	12%	0%	0%	101% (active)	inactive	inactive	inactive	inactive
CNC(=O)COc1ccc(Nc2nnc(-c3ccc(C)c(S(=O)(=O)NCC4CCCO4)c3)c3ccccc23)cc1 (stereo not given)	68% (active)	-8%	0%	90% (active)	inactive	inactive	inactive	inactive
COc1cc2nccc(Nc3ccc(OCc4ccccc4)cc3)c2cc1OC	99% (active)	35%	1%	101% (active)	inactive	inactive	inactive	inactive
Cc1ccc(O)cc1Nc1ccnc2cc(-c3ccccc3)ccc12	99% (active)	45%	-2%	100% (active)	inactive	inactive	inactive	inactive
CC(C)C[C@@H](C(=O)N[C@@H](CCCCNC(=O)OCc1ccccc1)C(=O)Nc1nccs1)[C@H](C)N(O)C=O	98% (active)	-2%	8%	99% (active)	inactive	inactive	inactive	inactive
CCCCCN1CCC(CNS(=O)(=O)c2ccc(C(=O)Nc3cccc(C(F)(F)F)c3)cc2)CC1	13%	13%	-7%	98% (active)	inactive	inactive	inactive	inactive

Compound	growth inhibition [1]	inhibition [2]	inhibition [3]	growth inhibition [4]	outcome [5]	outcome [6]	outcome [7]	outcome [8]
COc1cccc2c(Oc3ccccc3C)ccnc12	45%	-7%	4%	85% (active)	inactive	inactive	inactive	inactive
COc1cccc2c(NN=Cc3cccc(F)c3)ccnc12	44%	12%	5%	99% (active)	inactive	inactive	inactive	inactive
Cc1cc(OC(C)C(=O)N2CCc3ccccc32)ccc1Cl (stereo not given)	54% (active)	20%	6%	89% (active)	inactive	inactive	inactive	inactive
Cc1cc2nc(-c3ccc(/C=C/C(=O)NC4CCCCC4)cc3)[nH]c2cc1C	10%	9%	2%	93% (active)	inactive	inactive	inactive	inactive
O=C(COC(=O)c1cccc(S(=O)(=O)N2CCc3ccccc32)c1)NNC(=O)c1cccs1	4%	4%	3%	96% (active)	inactive	inactive	inactive	inactive
O=C(Nc1nc2cc(S(=O)(=O)NCCCN3CCOCC3)ccc2n1CCCn1ccnc1)c1ccc(Cl)cc1	-6%	-27%	-1%	95% (active)	inactive	inactive	inactive	inactive
Cc1cc(N(C)C2CCN(CC3CCCCC3)C2)nc(Nc2ccc(Br)cc2)n1 (stereo not given)	38%	14%	-1%	98% (active)	inactive	inactive	inactive	inactive
COc1cccc(OC(C)(C)c2nc(N[C@@H](C)c3ccccc3)c3cn[nH]c3n2)c1	69% (active)	44%	-4%	89% (active)	inactive	inactive	inactive	inactive
c1cc(CNCCN2CCNCC2)cc(-c2ccc(-c3nc4ccccc4[nH]3)cc2)c1	11%	3%	-3%	98% (active)	inactive	inactive	inactive	inactive
CN(C)c1ccc(C(c2ccc(N(C)C)cc2)c2cc([N+](=O)[O-])ccc2Cl)cc1	67% (active)	0%	7%	96% (active)	inactive	inactive	inactive	inactive
O=C(Nc1ccc(Cl)c(Cl)c1)N[C@H]1CCN(CCCCCNC(=O)[C@@H]2C[C@H]2c2ccc(Cl)c(Cl)c2)C1	8%	42%	3%	93% (active)	inactive	inactive	inactive	inactive
O=C(Cc1ccccc1)NC(CCN1CCC(N(C2CC2)S(=O)(=O)c2cccc(C(F)(F)F)c2)CC1)c1ccc(Cl)c(Cl)c1 (stereo not given)	27%	19%	6%	85% (active)	inactive	inactive	inactive	inactive
COc1cc2nc(N3CCC(CNC(=O)c4ccc(-c5ccc(C(=O)N(C)C)cc5)c(OCCO)c4)CC3)nc(N)c2cc1OC	18%	10%	-3%	96% (active)	inactive	inactive	inactive	inactive
COc1cc2c(cc1OC)CN(CCc1ccc(NC(=O)c3cc4cc(Cl)ccc4[nH]3)cc1)CC2	6%	3%	2%	90% (active)	inactive	inactive	inactive	inactive
NCCCNc1ccc(-c2ccc(NC(=O)Nc3cc(C(F)(F)F)ccc3F)cc2)cn1	66% (active)	-3%	3%	100% (active)	inactive	inactive	inactive	inactive
Cc1cc(N[C@@H](Cc2ccccc2)C(=O)NCc2cccs2)nc(NCCc2cccnc2)n1	38%	10%	-4%	84% (active)	inactive	inactive	inactive	inactive
CCCN(CCC)C(C)CCC(C)Nc1c2ccc(Cl)cc2nc2ccc(OC)cc12 (stereo not given)	99% (active)	41%	3%	101% (active)	inactive	inactive	inactive	inactive
N#Cc1ccc(N(CCOc2ccc(Cl)c(Cl)c2)Cc2ccccc2C(F)(F)F)cc1C(F)(F)F	57% (active)	13%	-2%	90% (active)	inactive	inactive	inactive	inactive
CCCN(C(=O)c1ccccc1C)c1nnc(-c2cccc(C)c2)s1	67% (active)	8%	-4%	91% (active)	inactive	inactive	inactive	inactive
Cc1ccc(CN2CCC(Oc3cccc(NC(=O)c4ccc(C(F)(F)F)cc4)c3)CC2)cc1	15%	37%	-1%	92% (active)	inactive	inactive	inactive	inactive
